Screens deposited in PubChem by National Center for Advancing Translational Sciences (NCATS).
The sample as a whole holds a higher share of hits than the screen did.
Cycloheximide cs: affects cycloheximide protein synthesis inhibition readout, counter-screen | 12% of 300,000 active | cell reporter, cycloheximide protein synthesis inhibition counterscreen | AID 2314 | max response, %; in the data active = max response mostly above about 13%, no sharp cut-off; inactive = mostly below about 14%; also: read at 38.3 µM for the half of the compounds with a filed dose; 0% is about no effect
Shiga inhibitor: blocks Shiga toxin action in Vero cells | Vero cells, Shiga toxin protein synthesis inhibition reporter | inhibition, % at 38.7 µM | 9.2% of 290,000 active; in the data active = inhibition mostly above about 28%, no sharp cut-off; inactive = mostly below about 43%; also: 0% is about no effect
FBPA Giardia inh: Giardia lamblia aldolase inhibition; A8B2U2; purified Giardia FBPA; Potency, µM (doses to about 59.6 µM), for the others: at the top dose activity, negative = inhibition, actives largely listed as inhibitors; 0.71% of 290,000 active; AID 2451; also: potency is read from the fitted curve at half-maximal effect; % is scaled to controls: 0 for no effect and ±100 for the full control effect; nearly all actives have a fitted effect of over 55% in size
Target sequence (A8B2U2 whole entry, looked up): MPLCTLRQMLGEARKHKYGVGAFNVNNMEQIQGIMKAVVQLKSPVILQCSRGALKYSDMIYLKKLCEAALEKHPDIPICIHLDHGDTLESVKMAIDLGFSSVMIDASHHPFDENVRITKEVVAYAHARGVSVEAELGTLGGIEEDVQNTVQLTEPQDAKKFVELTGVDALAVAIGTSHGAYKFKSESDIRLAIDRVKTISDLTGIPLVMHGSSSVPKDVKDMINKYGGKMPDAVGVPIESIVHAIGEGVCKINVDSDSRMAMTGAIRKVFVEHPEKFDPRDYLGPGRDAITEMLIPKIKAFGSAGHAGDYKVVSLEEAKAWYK
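40 nM FBPA preincubated 10 min at RT with compound (up to 57.5 uM final), then substrate plus GAPDH/TPI/NAD/arsenate coupling and diaphorase/resazurin added. Fluorescence read after 20 min at RT, 525/598 nm.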
TbPYK inhibitor: inhibitors of Trypanosoma brucei pyruvate kinase | TbPYK enzyme, Kinase-Glo Plus ATP luminescence, 45 min | AID 624173 | Potency, µM (titrated, usually from 76.8 µM), for the others: top-dose activity, negative = inhibition, usual class: inhibitors | Q57TT1 | 0.12% of 410,000 active; also: potency is read from the fitted curve at half-maximal effect; % is scaled to controls: 0 for no effect and ±100 for the full control effect; nearly all actives have a fitted effect of over 50% in size
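Luminescence from Kinase-Glo Plus, added after a 45-minute room-temperature reaction, served as the end-point read-out. The enzyme and substrate were preincubated with compound before ADP (130 uM final) initiated turnover. Concentration-effect curves came from normalized qHTS data.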
RE007 growth inh: less growth of the S. pombe RE007 Vpr strain | S. pombe RE007 Vpr strain, BacTiter-Glo ATP luminescence, 24 h | Potency, µM (titrated, usually from 92.2 µM), for inactives: at the highest dose activity change, negative = less growth, actives largely listed as inhibitors | 0.21% of 360,000 active | AID 651644; active = well fitted falling curve with a large enough effect; inconclusive = small, poorly fitted or top-dose-only effect; inactive = no such curve, though single readings can be large or run the other way; also: potency is read from the fitted curve at half-maximal effect; % is scaled to controls: 0 for no effect and ±100 for the full control effect; nearly all actives have a fitted effect of over 50% in size
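Fission yeast RE007 carrying one integrated HIV-1 vpr copy, seeded at OD 0.01 in PMG+AL medium with 23 nL pinned compound. Grown 24 h at 30 degrees; viability read by BacTiter-Glo luminescence after 5 min.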
LmPK inh: blocks Leishmania mexicana pyruvate kinase activity; purified LmPK, Kinase-Glo ATP luminescence, 1 h; Potency, µM (doses to about 57.5 µM), for inactives: at the top dose activity change, negative = inhibition, usual class: inhibitors; 0.37% of 290,000 active; AID 1721; Q27686; also: potency is read from the fitted curve at half-maximal effect; % is scaled to controls: 0 for no effect and ±100 for the full control effect
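Purified LmPK (0.1 nM) converted ADP (0.1 mM) to ATP with PEP (0.5 mM) in imidazole buffer pH 7.2 with KCl and MgCl2, 1 h at room temperature. ATP was read by Kinase-Glo luminescence; data normalized to uninhibited and no-enzyme controls.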
Starred values were filed as active, the others as inactive; ? = inconclusive; nt = no result given. Unless noted, calls follow the shape of the dose curve; as a rule, active = well fitted curve in the direction sought with a large enough effect; inconclusive = small, poorly fitted or top-dose-only effect, or another doubt; inactive = no such curve, though single readings can be large; an effect the other way counts as inactive or inconclusive.

SMILES | Cycloheximide cs | Shiga inhibitor | FBPA Giardia inh | TbPYK inhibitor | RE007 growth inh | LmPK inh
COc1ccccc1CCNC(=O)NC1CCCCC1 | 18* | 35 | 2% | 7% | -14% | 2%
Cc1nc(SCC(=O)Nc2ccccc2Cl)cc(-c2ccccc2)n1 | nt | nt | nt | -8% | nt | nt
N#Cc1c(C(F)(F)F)cc(-c2cccs2)nc1SCC(=O)Nc1ccc(F)cc1 | nt | nt | nt | -14% | nt | nt
Cc1ccc(NC(=O)/C=C/c2ccco2)nc1 | 34* | 78* | -11% | 0% | 37% | -10%
Cc1cc(C(=O)OCC(=O)c2ccc(Br)s2)c(C)o1 | 33* | 36 | -5% | nt | nt | -8%
COc1ccc(C(C(=O)NC(C)(C)C)N(CCc2ccccc2)C(=O)CCC(=O)Nc2cc(C)on2)cc1 (configuration not stated) | 22* | 31* | 0% | 3% | 8% | 3%
Cc1ccccc1-n1c(-c2ccncc2)n[nH]c1=S | -3 | -6 | ? | ? | -5% | 32µM*
CC1(C)Cc2c(c(-c3ccco3)[nH]c(=O)c2C#N)CS1 | 1 | -2 | 18µM* | -4% | -27% | 5%
CCCCOC(=O)c1ccc(NC(=O)/C(C#N)=C/c2ccc(-c3ccccc3)o2)cc1 | nt | nt | nt | 0% | nt | nt
COc1cccc(C2CCCCN2Cc2nc(-c3ccc(C)o3)oc2C)c1 (configuration not stated) | 31* | 79* | 6% | 1% | -18% | 6%
CCC(C(=O)NC(=O)NC(C)=O)c1ccccc1 (configuration not stated) | nt | nt | nt | -9% | nt | nt
Clc1ccccc1-c1nc(-c2ccccc2)n[nH]1 | 53* | 125* | -1% | 4% | ? | -24%
CCN(C[C@H]1N[C@@](Cc2ccccc2)(C(=O)OC)[C@H]2C(=O)N(C)C(=O)[C@@H]12)C(=O)NC(C)C | nt | nt | nt | 5% | -5% | nt
COC(=O)c1sc2c(c1C)c(=O)n(-c1ccccc1)c(=O)n2CC(=O)Nc1cccc(C)c1 | nt | nt | nt | -7% | nt | nt
COc1ccc(CNc2ccc(Br)cc2)cc1 | 36* | 126* | 2% | -5% | -7% | -5%
Cc1cccc(C)c1OCc1cc(C(=O)N2CCC(c3ccncc3)CC2)no1 | 37* | 58* | nt | 1% | -16% | -6%
CC(=O)c1ccc(OCc2cc(C(=O)N(C)Cc3ncc(C)[nH]3)no2)cc1 | 3 | -6 | nt | -4% | -11% | -6%
CC(C)CNC(=S)N1CCC(c2nc(-c3ccc(F)cc3)no2)CC1 | -2 | 15 | -4% | -5% | 3% | -1%
CCCCSCc1nc2ccccn2c1Br | 31* | 56* | 2% | 0% | -23% | 9%
CCCCC(C)/C=C(C)/C=C(\C)C(=O)NC1=CC(O)(/C=C/C=C/C=C/C(=O)NC2=C(O)CCC2=O)C2OC2C1=O (configuration not stated) | -6 | -4 | -8% | nt | nt | nt
CNC(=O)C1CCC(Cn2c(=O)c3sccc3n(CC(=O)N3CCCC(C)C3)c2=O)CC1 (configuration not stated) | nt | nt | nt | -3% | nt | nt
COc1ccccc1CNc1ncnc2ccc(-c3cccc(C#N)c3)cc12 | nt | nt | 0% | nt | nt | nt
O=C(COC(=O)c1ccccc1)NCC1COc2ccccc2O1 (configuration not stated) | nt | nt | nt | 9% | -14% | nt
CCC(=O)N1CCc2cc(S(=O)(=O)CCC(=O)Nc3ccc(OC(F)(F)F)cc3)ccc21 | nt | nt | nt | -8% | nt | nt
Cc1ccc(Nc2ccc(NCc3ccccc3)nn2)cc1C | 33* | 68* | 1% | -3% | -9% | -5%
O=C(O)CCC[C@H](O)\C=C/C=C/C=C/[C@H](O)C/C=C\CCCCCO | nt | nt | 8% | nt | nt | nt
COc1ccc(/C=C2/SC(=S)N(CCC(=O)N3CCN(C)CC3)C2=O)cc1 | -4 | -6 | 14% | 1% | -8% | -2%
